Assay results reported in PubChem BioAssay AID1626 (SRMLSC, 2009).
In all, about 220,000 compounds went through this assay and about 2,000 (0.91%) were called active. Another 2% or so got no clear call; they are omitted. These entries were drawn from the full list. Potency and affinity values are given separately. A number with no mark means an inactive call. Cut-off read from the data, not from the text of the source: inconclusive = inhibition above about 80% without an active follow-up result; inactive = below that; test concentration not stated here.

assay: M. tuberculosis H37Rv growth inhibitors, H37Rv strain (AID 1626); settings: active compounds read high, concentration not given here;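 note: bacteria incubated seven days before Alamar blue readout; 0% = bacteria only wells and 100% = bacteria with antibiotic wells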

Row | SMILES | inhibition
1 | CC(C)(C)c1ccccc1OCCCCN1CCCC1 | 6.1%
2 | CC(C)(C)c1ccccc1OCCN1CCCC1 | -0.65%
3 | CNC(=O)NC(=O)COC(=O)c1ccc(-n2c(C)ccc2C)cc1 | 20.2%
4 | CCOc1ccc(NC(=O)CSc2nnc(C3CC3)n2C)cc1 | 27.2%
5 | Cc1ccc(S(=O)(=O)N(CCCO)Cc2cc3c(C)ccc(C)c3[nH]c2=O)cc1 | -4.12%
6 | c1ccc(CN2CCN(c3nc4ccccc4n4cnnc34)CC2)cc1 | 6.21%
7 | c1ccc(CC2CCN(c3nc4ccccc4n4nnnc34)CC2)cc1 | 12.1%
8 | O=C(Nc1cccc(C(F)(F)F)c1)C1CCCN1S(=O)(=O)c1cccc2cccnc12 (centres undefined) | -8.3%
9 | CCCNC(=O)c1ccc2c(=O)c(O)c(-c3ccc(OC)cc3)[nH]c2c1 | -8.43%
10 | CCO[C@@H]1OC(C(=O)O)=C[C@H](C2CCCCC2)[C@H]1CCCO | 6.74%
11 | CCN(CC)c1ccc(NC(=O)c2ccc(Br)o2)cc1 | -1.94%
12 | CCCCOC(=O)Nc1ccc(C(=O)OC)cc1 | -7.29%
13 | CCOC(=O)NCCOC(=O)Nc1ccc(Cl)cc1 | 2.79%
14 | COc1ccc(NC(=O)c2ccc(Br)o2)cc1 | -11.7%
15 | CCCCOC(=O)Nc1cccc(C(=O)OCC)c1 | 4%
16 | CCOC(=O)c1ccc(NC(=O)c2cc(OC)c(OC)c(OC)c2Br)cc1 | 30.9%
17 | CCCCOC(=O)Nc1ccc(C(N)=O)cc1 | -2.7%
18 | CCCOC(=O)c1ccc(NC(=O)c2cc(OC)c(OC)c(OC)c2Br)cc1 | -1.63%
19 | O=C1CCC2c3ccc4ccccc4c3CCN12 (centres undefined) | -9.72%
20 | O=C(O)c1ccccc1C(=O)NCc1cccnc1 | -5.59%
21 | COc1ccc(-n2c(NN)nc3sc4c(c3c2=O)CCCC4)cc1 | 9.05%
22 | COc1ccc(-n2c(C)nc3sc4c(c3c2=O)CCC4)cc1 | -4.02%
23 | CNC(C)C#Cc1ccc2c(=O)c3cc(C)c(C)cc3oc2c1 (centres undefined) | -0.56%

Row | SMILES | inhibition
24 | Cn1nc(C(=O)OCC(=O)Nc2ccc(S(N)(=O)=O)cc2)c2ccccc2c1=O | 4.62%
25 | COc1ccc(CCNC(=O)CSCc2ccc(F)cc2)cc1OC | -4.44%
26 | Cc1ccccc1OC(=O)CCC(=O)OCCCC(F)(F)C(F)(F)F | -4.35%
27 | COCCCN1CCN(C2Cc3ccccc3Sc3ccc(Cl)cc32)CC1 (centres undefined) | 54.7%
28 | c1ccc2c(c1)CC(N1CCCCC1)c1ccccc1N2 (centres undefined) | -6.95%
29 | CCc1nnc(NC(=O)CSc2nc3cc4c(cc3cc2CC)OCCO4)s1 | 7.01%
30 | Cn1c(CN2CCOCC2)nnc1SCC(N)=O | 7.64%
31 | O=C(NCCSCc1c(F)cccc1Cl)c1ccc(CN2CCOCC2)cc1 | 0.75%
32 | CC1CCN(S(=O)(=O)N2CCC(C(=O)O)CC2)CC1 | -4.2%
33 | C=CCNC(=O)NC(=O)CSc1nnc(C(F)(F)F)n1C | -4.51%
34 | CCCc1cc(=O)oc2cc(OCC(=O)OC)cc(OCC(=O)OC)c12 | 6.75%
35 | CCCCCCc1ccc(OCC(=O)O)cc1OCC(=O)O | -14.7%
36 | Cn1c2ccc(F)cc2c2ncn(CC3CCCO3)c(=O)c21 (centres undefined) | -14%
37 | CCCCCn1c(=O)c(C(=O)NCc2ccncc2)c(O)c2ccccc21 | 41.4%
38 | CCCCn1c(=O)c(C(=O)NCc2ccncc2)c(O)c2ccccc21 | -0.26%
39 | CCCn1c(=O)c(C(=O)NCc2cccnc2)c(O)c2ccccc21 | -5.34%
40 | CC(C)Cn1c(=O)c(C(=O)Nc2cnccn2)c(O)c2ccccc21 | -13.3%
41 | O=C(/C=C/c1ccco1)NC(=S)Nc1ccccn1 | 2.96%
42 | COc1ccc(S(=O)(=O)N(C)C2CCN(C)CC2)cc1 | -0.56%
43 | CC(=O)c1ccc(C(=O)N2CCC(CO)(Cc3cccc(C(F)(F)F)c3)CC2)cc1 | -0.21%
44 | CC1=C(C(=O)NC2CCC(C)CC2)C2(CCC(C)CC2)OC1=O (centres undefined) | 3.77%
45 | CCc1ccc(/C=C/C(=O)c2c(C)cc(C)[nH]c2=O)cc1 | 8.7%
46 | CCc1ccc(/C=C/C(=O)c2ccc(S(=O)(=O)N(C)C)cc2)cc1 | 6.7%

Row | SMILES | inhibition
47 | O=C(c1ccccc1)C1C(=O)c2ccccc2C1=O | -2.43%
48 | COC(=O)C1C(=O)C(C(=O)/C=C/c2ccccc2)C(=O)CC1(C)C (centres undefined) | -2.58%
49 | Cc1ccc(C(=O)C2C(=O)c3ccccc3C2=O)cc1 | 39.5%
50 | Cc1ccc(/C=C/C(=O)c2ccccc2O)cc1 | 11.9%
51 | CNc1nc(-c2ccc3c(c2)CCN3C(=O)c2ccccc2F)cs1 | 0.06%
52 | CC(C)(C)NC(=O)CN(C(=O)CSc1nnc(COc2ccccc2)o1)c1cccc(F)c1 | 4.71%
53 | CC(C)OP(=O)(OC(C)C)C(NCc1ccccc1)c1ccccc1 (centres undefined) | 4.8%
54 | COC(=O)c1c(-c2ccccc2)noc1C | -2.56%
55 | COc1ccc(/C=N/NC(=O)Nc2nonc2N)cc1 | -4.3%
56 | OCCCNCc1cccc2ccccc12 | 3.9%
57 | O=C(Nc1ccccc1Cl)c1csc(-c2cccnc2)n1 | 2.6%
58 | Cc1[nH]c(C)c2c(=O)n(-c3ccccc3)ncc12 | 3.67%
59 | CCSc1cc(N2CCCC2)nc(-c2ccc(C)cc2)n1 | 3.04%
60 | CCCSc1cc(N2CCCC2)nc(-c2ccccc2)n1 | 6.61%
61 | CC(C)(CC(=O)O)CC(=O)NNc1ncccc1C#N | 9.47%
62 | CCOc1ccc(/C=N/N(C)c2ccccc2)cc1OC | 33.5%
63 | Cc1ccc(NC(=O)C2CCCCC2C(=O)O)cc1C (centres undefined) | 1.55%
64 | O=C(O)C1CCCCC1C(=O)Nc1ccc(F)c(F)c1 (centres undefined) | 0.5%
65 | COc1cc(/C=N/NC(N)=O)ccc1OCC(=O)N1C(C)CCCC1C (centres undefined) | -1.38%
66 | O=C(c1ccccc1)c1cc2ccccc2o1 | 1.99%
67 | Nc1nc(Nc2ccccc2)sc1C(=O)c1ccccc1 | 36.1%
68 | Cc1sc(N)c(C(=O)c2ccccc2)c1C | -10.3%
69 | CN(C)/C=N/c1ncc(C(=O)c2ccccc2)s1 | -11.7%
